# Laboratory results taken from the supplement of paper PMC8728848.
# Shown is part of a subset that was picked to be rich in the strongest signals.
# Assays:
# Experiment in all cases: glycan array binding signal (z-score within array); higher = stronger binding
# Conditions in all cases: glycan notation: IUPAC condensed, linker removed
# [1] = molecular target: Fuc(a1-2)Gal(b1-3)GalNAc(a1-3)[Fuc(a1-2)]Gal(b1-4)Glc
# Summary of the method: (§1)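 Arrays were curated from the Consortium for Functional Glycomics database, 3228 in total, and kept only where the protein sequence was available. Binding is expressed as a within-array Z-score. This score was averaged across arrays of the same protein sequence at different concentrations or buffers and across linkers, and negative values can be read as non-binding.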
# [2] = molecular target: Fuc(a1-2)Gal(b1-3)GlcNAc(b1-3)Gal(b1-4)Glc
# Summary of the method: as §1
# Fuc(a1-2)Gal(b1-4)Glc6S = molecular target: Fuc(a1-2)Gal(b1-4)Glc6S
# Summary of the method: as §1
# [3] = molecular target: Fuc(a1-2)[Gal(a1-3)]Gal(b1-4)[Fuc(a1-3)]GlcNAc
# Summary of the method: as §1
# [4] = molecular target: Fuc(a1-2)[GalNAc(a1-3)]Gal
# Summary of the method: as §1
# [5] = molecular target: Fuc(a1-2)[GalNAc(a1-3)]Gal(b1-4)GlcNAc(b1-3)Gal(b1-4)GlcNAc(b1-3)Gal(b1-4)GlcNAc
# Summary of the method: as §1
# [6] = molecular target: Fuc(a1-3)[Gal(b1-4)]GlcNAc(b1-3)GalNAc
# Summary of the method: as §1
# [7] = molecular target: Fuc(a1-3)[Gal3S(b1-4)]GlcNAc
# Summary of the method: as §1
# [8] = molecular target: Gal(b1-3)GalNAc(a1-3)[Fuc(a1-2)]Gal(b1-4)Glc
# Summary of the method: as §1
# [9] = molecular target: Gal(b1-3)GlcNAc(b1-6)Gal(b1-4)GlcNAc
# Summary of the method: as §1
# Gal(b1-4)GlcNAc = molecular target: Gal(b1-4)GlcNAc
# Summary of the method: as §1
# [10] = molecular target: Gal(b1-4)GlcNAc(b1-2)Man(a1-3)[Gal(b1-4)GlcNAc(b1-2)Man(a1-6)]Man(b1-4)GlcNAc(b1-4)GlcNAc
# Summary of the method: as §1
# [11] = molecular target: Gal(b1-4)GlcNAc(b1-3)Gal(b1-3)GlcNAc
# Summary of the method: as §1
# [12] = molecular target: Gal(b1-4)GlcNAc(b1-3)Gal(b1-4)[Fuc(a1-3)]GlcNAc(b1-3)Gal(b1-4)[Fuc(a1-3)]GlcNAc
# Summary of the method: as §1
# Gal6S(b1-4)GlcNAc6S = molecular target: Gal6S(b1-4)GlcNAc6S
# Summary of the method: as §1
# GalNAc(b1-3)Gal = molecular target: GalNAc(b1-3)Gal
# Summary of the method: as §1
# Glc(a1-4)Glc = molecular target: Glc(a1-4)Glc
# Summary of the method: as §1
# GlcA(b1-3)GlcNAc = molecular target: GlcA(b1-3)GlcNAc
# Summary of the method: as §1
# [13] = molecular target: GlcNAc(b1-2)Man(a1-3)[GlcNAc(b1-2)Man(a1-6)]Man(b1-4)GlcNAc(b1-4)GlcNAc
# Summary of the method: as §1
# [14] = molecular target: GlcNAc(b1-2)[GlcNAc(b1-4)]Man(a1-3)[GlcNAc(b1-2)Man(a1-6)]Man(b1-4)GlcNAc(b1-4)GlcNAc
# Summary of the method: as §1
# [15] = molecular target: GlcNAc(b1-3)[GlcNAc(b1-4)][GlcNAc(b1-6)]GlcNAc
# Summary of the method: as §1
# [16] = molecular target: GlcNAc(b1-3)[GlcNAc(b1-6)]Gal(b1-4)GlcNAc
# Summary of the method: as §1
# [17] = molecular target: GlcNAc(b1-4)[GlcNAc(b1-6)]GalNAc
# Summary of the method: as §1
# [18] = molecular target: Neu5Ac(a2-3)Gal(b1-3)GalNAc6S
# Summary of the method: as §1
# [19] = molecular target: Neu5Ac(a2-3)Gal(b1-3)GlcNAc6S
# Summary of the method: as §1
# [20] = molecular target: Neu5Ac(a2-3)Gal(b1-3)[Fuc(a1-4)]GlcNAc(b1-3)Gal(b1-3)[Fuc(a1-4)]GlcNAc
# Summary of the method: as §1
# [21] = molecular target: Neu5Ac(a2-3)Gal(b1-3)[Neu5Ac(a2-6)]GalNAc
# Summary of the method: as §1
# [22] = molecular target: Neu5Ac(a2-3)Gal(b1-4)GlcNAc(b1-3)Gal(b1-4)[Fuc(a1-3)]GlcNAc
# Summary of the method: as §1
# Neu5Ac(a2-6)Gal(b1-4)Glc = molecular target: Neu5Ac(a2-6)Gal(b1-4)Glc
# Summary of the method: as §1
# [23] = molecular target: Neu5Ac(a2-6)GlcNAc(b1-4)GlcNAc
# Summary of the method: as §1
binder,measurement,setting,value
SSL (Salmo salar) (protein) TGAKGAEEGVVPAETRNQCPTGWFQFGSRCFMFVETARSWPLAERHCVSLGANLASVHSSADDQFLQAIAGCKTGAFSTTWIGGFDAVQDRLWFWSDGSEFDYQNWAKGEPNNSGGREPCIVINWGDEYRWNDIKCGNSFPSVCSKRICEIQKN,glycan array binding signal (z-score),[1],-0.152
same,glycan array binding signal (z-score),[2],-0.096
same,glycan array binding signal (z-score),Fuc(a1-2)Gal(b1-4)Glc6S,-0.137
same,glycan array binding signal (z-score),[3],-0.154
same,glycan array binding signal (z-score),[4],-0.165
same,glycan array binding signal (z-score),[5],-0.178
same,glycan array binding signal (z-score),[6],-0.124
same,glycan array binding signal (z-score),[7],-0.17
same,glycan array binding signal (z-score),[8],-0.165
same,glycan array binding signal (z-score),[9],-0.163
same,glycan array binding signal (z-score),Gal(b1-4)GlcNAc,-0.154
same,glycan array binding signal (z-score),[10],-0.167
same,glycan array binding signal (z-score),[11],-0.174
same,glycan array binding signal (z-score),[12],-0.175
same,glycan array binding signal (z-score),Gal6S(b1-4)GlcNAc6S,-0.162
same,glycan array binding signal (z-score),GalNAc(b1-3)Gal,-0.143
same,glycan array binding signal (z-score),Glc(a1-4)Glc,2.63
same,glycan array binding signal (z-score),GlcA(b1-3)GlcNAc,4.35
same,glycan array binding signal (z-score),[13],3.12
same,glycan array binding signal (z-score),[14],6.65
same,glycan array binding signal (z-score),[15],11.7
same,glycan array binding signal (z-score),[16],6.68
same,glycan array binding signal (z-score),[17],8.49
same,glycan array binding signal (z-score),[18],-0.18
same,glycan array binding signal (z-score),[19],-0.167
same,glycan array binding signal (z-score),[20],-0.086
same,glycan array binding signal (z-score),[21],-0.153
same,glycan array binding signal (z-score),[22],-0.179
same,glycan array binding signal (z-score),Neu5Ac(a2-6)Gal(b1-4)Glc,-0.158
same,glycan array binding signal (z-score),[23],0.202
